An excerpt weighted towards active compounds, which were near 7% of everything screened.
ADAM10 inh – inhibits human ADAM10. O14672. recombinant ADAM10, EDANS/DABCYL FRET peptide cleavage, 3 h. inhibition, % at 7 µM. actives 0.62% (n = 370,000). AID 720582;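 active means inhibition above a per-campaign cutoff equal to the mean of compounds falling between control-based bounds plus 3 SD, cut at about 20% in these data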;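 further: 0% = DMSO wells while the 100% control is not disclosed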
rCAG binder – binds r(CAG) RNA repeats | r(CAG) RNA repeat, TO-PRO-1 dye displacement fluorescence | inhibition, % at 3 µM | actives 1.3% (n = 370,000);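 active means inhibition above the plate cutoff, the mean of all test compounds on that plate plus 3 SD, cut at about 35% in these data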;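 further: 0% = DMSO alone and 100% = 100 µM mitoxantrone as full dye displacement; higher means more dye released from RNA so lower well fluorescence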
GRIN3A LBD mod – modulates the human NR3A ligand-binding domain; NR3A LBD differential scanning fluorimetry, Tm shift; 0% = protein alone, 100% = glycine-bound protein; Tm shift relative to glycine control, % at 25 µM; actives 2.5% (n = 340,000); AID 1259313;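 active means melting temperature shift of at least 10% of the positive control shift, at one fixed dose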
proKLK7 act – proKLK7 (human) activation, primary screen; actives 0.9% (n = 370,000); AID 652039; purified proKLK7, EDANS-DABCYL substrate fluorescence; 100% is mature enzyme control, 0% vehicle; activation, % at 7 µM; P49862;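 active means activation above the mean of all tested compounds plus 3 SD, computed per campaign excluding outliers beyond control limits, cut at about 13% in these data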
AHR activator – activates the human aryl hydrocarbon receptor; AHR-responsive luciferase reporter cells, luminescence; activation, % at 5 µM; actives 2.5% (n = 320,000); AID 2796; in the data active means activation above about 47%;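 further: 0% = vehicle wells and 100% = reference agonist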
ADAM17 inh – inhibits human ADAM17 | recombinant ADAM17, EDANS/DABCYL FRET peptide cleavage | inhibition, % at 6.95 µM | actives 0.83% (n = 370,000);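 active means inhibition above the mean of compounds lying between control limits plus 3 SD, set per campaign, cut at about 8.5% in these data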;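 further: 0% = DMSO-only wells as the low control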
AHR act cf – confirmation of human aryl hydrocarbon receptor activators; human cells, AHR-responsive luciferase reporter, luminescence; shares compounds with AHR activator; activation, % at 9 µM; actives 87% (n = 2,300); AID 2845; in the data active means activation above about 49%;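 further: HepG2 hepatoma cells carrying a DRE-driven firefly luciferase reporter; 0% = vehicle wells and 100% = reference agonist wells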
PXR counter – PXR activation, counter-screen for AHR activators | activation, % at 11.6 µM | actives 88% (n = 2,300) | shares compounds with AHR activator | cell-based PXR reporter, luciferase luminescence | AID 434939; in the data active means activation above about 11%;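 further: human hepatoma DPX-2 cells expressing full-length human PXR; 0% = DMSO and 100% = reference agonist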
Target sequence (O75469 whole entry, looked up): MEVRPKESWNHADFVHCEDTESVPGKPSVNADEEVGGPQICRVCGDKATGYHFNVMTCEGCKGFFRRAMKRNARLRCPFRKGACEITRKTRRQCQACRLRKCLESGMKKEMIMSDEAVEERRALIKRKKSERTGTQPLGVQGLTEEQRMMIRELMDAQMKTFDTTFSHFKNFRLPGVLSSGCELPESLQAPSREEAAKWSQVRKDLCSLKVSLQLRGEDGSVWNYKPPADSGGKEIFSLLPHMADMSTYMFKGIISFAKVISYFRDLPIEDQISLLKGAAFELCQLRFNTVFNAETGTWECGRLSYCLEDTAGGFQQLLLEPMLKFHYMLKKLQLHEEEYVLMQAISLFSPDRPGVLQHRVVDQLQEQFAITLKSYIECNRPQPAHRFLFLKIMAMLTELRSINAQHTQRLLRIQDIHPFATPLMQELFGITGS
An asterisk follows results filed as active.

Screening CC(C(=O)O)N1C(=O)/C(=C/c2cccn2C)SC1=S (stereo not given) returned ADAM10 inh 9, rCAG binder 0, GRIN3A LBD mod 1, proKLK7 act 0, AHR activator 8 and ADAM17 inh 2.
For Clc1ccc(-c2csc(NCC3CCCO3)n2)cc1 (stereo not given) the results were ADAM10 inh 5, rCAG binder 5, proKLK7 act 1 and ADAM17 inh -1.
Cc1ccc(NC(=O)c2[nH]cnc2C(=O)NN)cc1 was read as ADAM10 inh 5, rCAG binder 10, GRIN3A LBD mod 1, proKLK7 act 0, AHR activator 79*, ADAM17 inh -1, AHR act cf 82* and PXR counter 16*.
For O=C1NC(c2cccs2)Nc2sc3c(c21)CCCC3 (stereo not given) the results were ADAM10 inh -68, rCAG binder 17, GRIN3A LBD mod 2, proKLK7 act -6, AHR activator 93*, ADAM17 inh -18, AHR act cf 128* and PXR counter 37*.
Screening O=C(NNC(=S)Nc1ccccc1)c1cc(Br)ccc1Cl returned ADAM10 inh 1, rCAG binder 27, GRIN3A LBD mod -4, proKLK7 act 0, AHR activator 103*, ADAM17 inh -3, AHR act cf 91* and PXR counter 83*.
O=C(N/N=C/c1ccc(Cl)c([N+](=O)[O-])c1)C1CC1 was read as ADAM10 inh 2, rCAG binder 1, GRIN3A LBD mod -2, proKLK7 act -1, AHR activator 3 and ADAM17 inh -2.
O=C(CSc1nnc(-c2cccnc2)n1-c1ccccc1)Nc1ccc2c(c1)OCCO2 was read as ADAM10 inh 6, rCAG binder 0, proKLK7 act 0 and ADAM17 inh 0.
Screening O=C(CSc1nc2ccccc2[nH]1)NN=Cc1ccccc1C(=O)O returned ADAM10 inh -25, rCAG binder 2, proKLK7 act 0 and ADAM17 inh -6.
For COC(=O)[C@]12C[C@H](CC(=O)N3CCN(C(=O)c4ccco4)CC3)C(=O)N(Cc3ccco3)C1=C[C@H](C(C)C)O[C@@H]2C1CC1 the results were ADAM10 inh -10, rCAG binder 4, proKLK7 act 0 and ADAM17 inh -3.
Screening Cc1cc(N)n2ncc(-c3cccc(Br)c3)c2n1 returned ADAM10 inh -200, rCAG binder 9, GRIN3A LBD mod 7, proKLK7 act 2, AHR activator 93*, ADAM17 inh -76, AHR act cf 125* and PXR counter 34*.
`COc1ccccc1-c1noc(-c2cccs2)n1` gave ADAM10 inh -5, rCAG binder -1, GRIN3A LBD mod 0, proKLK7 act 0, AHR activator 86*, ADAM17 inh -1, AHR act cf 144* and PXR counter 17*.
For O=c1sc2ccccc2n1CCOc1ccccc1 the results were ADAM10 inh 7, rCAG binder -3, GRIN3A LBD mod 2, proKLK7 act 0, AHR activator 109*, ADAM17 inh 5, AHR act cf 123* and PXR counter 30*.
`O=C(COc1ccc(F)cc1)NNC(=O)c1cc2ccccc2oc1=O` gave ADAM10 inh -7, rCAG binder 0, GRIN3A LBD mod 3, proKLK7 act 0, AHR activator 0 and ADAM17 inh -5.
`CCc1cc2c(COC(=O)c3c(C)noc3C)cc(=O)oc2cc1O` gave ADAM10 inh -265, rCAG binder 2, GRIN3A LBD mod -3, proKLK7 act 1, AHR activator 1 and ADAM17 inh -84.
For CC(C)c1ccc(NC(=O)N2CCc3ccccc3C2)cc1 the results were ADAM10 inh 8, rCAG binder -1, GRIN3A LBD mod -27, proKLK7 act 0, AHR activator 114*, ADAM17 inh 1, AHR act cf 96* and PXR counter 93*.
Cc1ccc(CNc2nc3ccccc3n2C)cc1 was read as ADAM10 inh 1, rCAG binder -2, GRIN3A LBD mod -2, proKLK7 act 0, AHR activator 26 and ADAM17 inh -2.
C=CCNC(=O)c1cc(-c2ccncc2)nc2c(C)cc(C)cc12 was read as ADAM10 inh inactive, rCAG binder 2, GRIN3A LBD mod -3, proKLK7 act 2, AHR activator 81*, ADAM17 inh -307, AHR act cf 65* and PXR counter 45*.
O=C(N/C(=C\c1cccnc1)C(=O)N1CCC(O)CC1)c1ccccc1 was read as ADAM10 inh 2, rCAG binder 0, GRIN3A LBD mod -3, proKLK7 act -1, AHR activator 5 and ADAM17 inh -2.
Fc1ccc(/C=N/Nc2ncnc3nc[nH]c23)cc1F was read as ADAM10 inh -12, rCAG binder 0, GRIN3A LBD mod 3, proKLK7 act 0, AHR activator 103*, ADAM17 inh -1, AHR act cf 65* and PXR counter 32*.
`O=C(N/N=C\c1ccc2c(c1)OCO2)c1cncc(Br)c1` gave ADAM10 inh -4, rCAG binder 1, GRIN3A LBD mod -2, proKLK7 act 0, AHR activator 104*, ADAM17 inh -3, AHR act cf 80* and PXR counter 10*.
`Cc1ccc(S(=O)(=O)NC[C@H]2CN(S(=O)(=O)c3ccc(C)cc3)[C@@H](Cc3ccccc3)CO2)cc1` gave ADAM10 inh 13 and ADAM17 inh 6.
Screening COc1ccccc1N(CC(=O)N/N=C/c1c(O)ccc2ccccc12)S(C)(=O)=O returned ADAM10 inh -5, rCAG binder 14, GRIN3A LBD mod -4, proKLK7 act -2, AHR activator 25 and ADAM17 inh 1.
`O=C(Nc1cccc(Cl)c1)c1cc(N=Nc2ccc([N+](=O)[O-])cc2Cl)ccc1O` gave ADAM10 inh -8, rCAG binder 20, GRIN3A LBD mod 19*, proKLK7 act -1, AHR activator 10 and ADAM17 inh -6.
C=CCOC(=O)c1[nH]c2c(c1C)C(=O)CC(c1ccco1)C2 (stereo not given) was read as GRIN3A LBD mod -2, AHR activator 103*, AHR act cf 23 and PXR counter 195*.
Cc1cc(C)c2nc(SCC(=O)N3CC(=O)Nc4ccccc43)c(C#N)cc2c1 was read as ADAM10 inh -15, rCAG binder 9, GRIN3A LBD mod -5, proKLK7 act 1, AHR activator 92*, ADAM17 inh -8, AHR act cf 76* and PXR counter 77*.

High-throughput results: PubChem BioAssay, several laboratories
